Screening results: PubChem BioAssay, Center for Chemical Genomics, University of Michigan
The sample as a whole holds a higher share of hits than the screen did.
Dicer processing: blocks human Dicer maturation of pre-miR-21. 6% of 47,000 active. Q9UPY3. z-score at 25 µM. cat-ELCCA pre-miR-21 Dicer processing, chemiluminescence; stronger effect = higher value; in the data active = z-score above about 3, passing the limit was not always enough;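 also: plate controls were vehicle for no effect and no enzyme for full effect; higher signal means more uncleaved substrate so more Dicer inhibition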
Starred values were filed as active, the others as inactive.

SMILES	Dicer processing
CC(C)(C)Nc1c([N+](=O)[O-])c(=O)sc2ccccc12	-0.95
C=C(C)Cn1c(SCCC)nc2sc3c(c2c1=O)CC(C)(C)OC3	4.3
COC(=O)c1ccsc1NC(=O)CN1CCN(S(=O)(=O)c2ccc(Cl)cc2)CC1	3*
N#Cc1c(-c2ccccc2)cc(-c2ccccc2)n(N)c1=O	0.06
COc1ccc(C(O)c2nccn2C)cc1OC (centres undefined)	3.5*
Cc1csc(C(=O)NNC(=O)c2ccc(C(F)(F)F)cc2)c1Cl	-0.85
COc1ccc(-c2nc(=S)c3c(n2CCCN(C)C)CC(C)(C)OC3)cc1	3.1*
O=C(c1cccnc1)N1CCN(c2ccc3ccccc3n2)CC1	4.2*
Cc1cc(C)nc(N2CCC(NC3CC(=O)N(c4ccc(F)cc4)C3=O)CC2)n1 (centres undefined)	0.35
CCN(CC)CCOc1ccc(Nc2ncc3cc(-c4c(Cl)cccc4Cl)c(=O)n(C)c3n2)cc1	-0.65
Cn1c2c(c(=O)n(C)c1=O)CN(CCCCCCO)CN2	-2.1
O=C1CCC(=O)N1CNc1ccccn1	3.4*
CC(=O)N1N=C(c2cccc([N+](=O)[O-])c2)CC1c1ccccc1 (centres undefined)	-0.53
Cc1cnc(NS(=O)(=O)c2ccccc2)c(Br)c1	-0.02
O=C1CC(c2ccc(F)cc2)Cc2nc(N3CCc4ccccc4C3)ncc21 (centres undefined)	-0.69
N#C/C(=N\Nc1ccc(F)cc1)C(=O)c1ccccc1Cl	0.3
Cc1c(S(=O)(=O)Oc2ccccc2Cl)sc2ccc(Cl)cc12	-0.86
COc1ccc(OC)c(C2Nc3ccc4ccccc4c3C3=C2C(=O)CCC3)c1 (centres undefined)	-0.86
CCc1nc2nc3c(cn2n1)C(=O)CC(c1ccc(C(C)C)cc1)C3 (centres undefined)	0.92
CCN(CC)c1ccc(C2C3=C(CC(C)(C)CC3=O)Nc3ncnn32)cc1 (centres undefined)	2.2
O=C(c1ccncc1)N(c1ccc2oc(=O)sc2c1)S(=O)(=O)c1cccc2cccnc12	3.7*
O=C1CCCC2=C1C(c1cccc(O)c1)n1ncnc1N2 (centres undefined)	0.53
COc1ccc(C(=O)c2oc3ccc(OC)cc3c2N)cc1	4.2*
COC(=O)c1ccc(C2Nc3c(C)cc(C)cc3-c3cc(C)nn32)cc1 (centres undefined)	-0.34
O=C(CC1(O)C(=O)N(Cc2ccccc2)c2ccc(Br)cc21)c1ccc2c(c1)OCO2 (centres undefined)	2.8
SMILES	Dicer processing
COc1ccccc1N1CCN(C2CCN(S(=O)(=O)c3ccc(Cl)cc3)CC2)CC1	3.6*
C=CCSc1nc(C2CC2)cc(-c2ccccc2)c1C#N	1.1
CCOC(=O)C1=C(CC)NC2=C(C(=O)CCC2)C1c1ccc(N(C)C)cc1 (centres undefined)	0.5
O=C(COc1ccc(Cl)cc1Cl)Oc1ccc2ccccc2c1C1SCCS1	3.2
CN(C)N1C(=O)c2cccc3cccc(c23)C1=O	3
O=C1CCCC2=C1C(c1ccncc1)n1nc(-c3cccc(Cl)c3)nc1N2 (centres undefined)	-0.3
CC(C)(C)c1ccc(C(=O)/C=c2\[nH]c(=O)/c(=C\c3cccs3)s2)cc1	3.4*
COc1ccc(C2Nc3ccccc3NC3=C2C(=O)CC(c2cccs2)C3)cc1 (centres undefined)	24
CN(Cc1ccccc1)Cc1c(O)ccc2c(=O)c(-c3ccccc3Cl)coc12	0.58
C=CCn1c(=S)sc2c(C(C#N)C#N)ncnc21	-1.3
O=C1CC(c2cccs2)CC2=C1C(c1ccc(Cl)c(F)c1)Nc1ccccc1N2 (centres undefined)	4.2*
CCN(CC)CCCC(C)Nc1nc(C)nc2cc(Cl)ccc12 (centres undefined)	-0.22
O=C(NC(=S)NCCc1ccccn1)c1ccccc1	3.1*
Cc1ccc(-c2nnc3c4ccccc4c(C)nn23)cc1S(=O)(=O)NCc1ccccc1	2.8
Cc1c2c(=O)n(-c3nc4ccccc4s3)nc-2cc(O)n1CCc1cnc[nH]1	3.6*
COc1ccc(C2SCCN2S(=O)(=O)c2ccccc2)cc1 (centres undefined)	-0.35
CNC(=S)N/N=C/C=C/c1ccccc1	-1.1
CN(C)c1c(F)cc(C(=O)NC(=O)NC2=NCCS2)cc1F	1.2
O=C(Cc1ccccc1)c1ccc(Cl)cc1	-0.54
CC1=C(C(=O)OC(C)C)C(c2cccc(O)c2)n2ncnc2N1 (centres undefined)	0.87
COCCOC(=O)c1c(C)oc2ccc(OCC(=O)c3ccc(Br)cc3)cc12	-0.46
Cc1[nH]nc2c1C(c1ccc(C(C)C)cc1)C(C#N)=C(N)O2 (centres undefined)	-4.4
N#C/C(=C\Nc1ccccc1)C(=O)c1ccc(OC(F)(F)F)cc1	1.9
O=S1(=O)CC(O)C(S(=O)(=O)Cc2ccc(Cl)cc2)C1 (centres undefined)	0.55
COc1ccc2c(c1)CCc1sc(NC(C)=O)nc1-2	3.5*
SMILES	Dicer processing
CCOc1cc(C(F)(F)F)c(C(=O)N(CC)Cc2ccc(Cl)cc2)cn1	-0.27
FC(F)(F)c1ccc(NCn2nnc3ccccc32)cc1	-5.3
CCn1c(SCC(=O)c2ccccc2)nc2sc3c(c2c1=O)CCC3	-1
COC(=O)c1ccc(OCC(O)Cn2c[n+](C)c3ccccc32)cc1 (centres undefined)	1.4
N#Cc1ccc(C#CCOC(=O)Nc2ccccc2)cc1	-8
COC(=O)CSC1=C(C#N)C(c2ccc(C)o2)CC(=O)N1 (centres undefined)	1.3
O=c1c(Cc2cccc(Br)c2)c(-c2ccccc2)oc2ccccc12	-1.3
CSC1=C(C#N)C(c2ccc(F)cc2)CC(=O)N1 (centres undefined)	-0.04
O=C1c2ccccc2OC(c2ccccc2)C12N=NCC2c1ccc(Cl)cc1 (centres undefined)	-1
N/C(=N\O)c1c(-c2ccccc2)cc(-c2ccc(F)cc2)[nH]c1=O	1.5
Cc1cccc(-c2nnc(-c3ccccc3)o2)c1	2.6
NNC(=O)Cn1nnc(-c2ccccc2C(F)(F)F)n1	0.88
CCCNC(=O)NCCN1CCNC1=O	-0.07
CC(=O)N1[C@@H](C(=O)O)C(C)(C)S[C@H]1c1cccc([N+](=O)[O-])c1	-0.09
COc1cc2nc(-c3ccc(C)cc3)oc(=O)c2cc1OC	-1.4
C/C(Nc1ccccc1F)=C1/CCOC1=O	0.1
O=C(NCc1ccccc1)N/N=C/c1cccs1	1.4
O=C(NNc1c(Cl)cccc1Cl)C1CCC1	-0.57
CCn1c(CN2c3ccccc3Sc3ccccc32)n[nH]c1=S	0.6
O=C(c1ccccn1)N(Cc1ccco1)C1(C(=O)Nc2ccc(Br)cc2)CCCCC1	1.7
O=C1c2ccccc2-c2nc3ncnn3c(-c3ccc4c(c3)OCO4)c21	1.3
COc1cccc(OCCCCNCC2CCCO2)c1 (centres undefined)	0.17
